The OligoGym collection

Target: CMYA5
Assay: pooled miR-30 sensor sort-seq; sequence = guide strand
Conditions: shRNA
Further: reference of the scale not given here.

Question: With TTAACATCTGGTCACTTCTTGC as the sequence, how does the sensor-assay potency score (higher = more potent) read?
Answer: -0.814

Question: With TGAATCAATGACATCTTCCTTG as the sequence, how does the sensor-assay potency score (higher = more potent) read?
Answer: 0.597

Question: With TATGACTTCTCTTTCTCCGTGG as the sequence, how does the sensor-assay potency score (higher = more potent) read?
Answer: 0.895

Target: CNGA4
Assay: as above
Conditions: shRNA

Question: With TTGTAGATGACAGAGCTCATGC as the sequence, how does the sensor-assay potency score (higher = more potent) read?
Answer: -0.748

Question: With TACCAGTCAATAACTCGCCGCT as the sequence, how does the sensor-assay potency score (higher = more potent) read?
Answer: 0.117

Question: Which sensor-assay potency score (higher = more potent) does the source give for ACTGTAGTCAGTATCAGCGTGG here?
Answer: -0.617

Question: How did the sensor-assay potency score (higher = more potent) turn out when ATAACCGTGCTGCAAGTCGGGG was run?
Answer: -1.46

Question: Which sensor-assay potency score (higher = more potent) does the source give for TTGATGTTGGCTGTGCGGCGGT here?
Answer: -0.481

Question: How did the sensor-assay potency score (higher = more potent) turn out when TCTCGGATGATGTACATCTCTT was run?
Answer: -0.967

Question: Which sensor-assay potency score (higher = more potent) does the source give for TTCAGCAGGATCTCACGTCCTT here?
Answer: 0.0798

Question: For TTCATGTTGTAGATGACAGAGC, which sensor-assay potency score (higher = more potent) is on record?
Answer: -0.761

Question: How did the sensor-assay potency score (higher = more potent) turn out when TAAGCTGTGCGGGTCTCTGTGC was run?
Answer: -0.546

Question: With ATACCAGTCAATAACTCGCCGC as the sequence, how does the sensor-assay potency score (higher = more potent) read?
Answer: -0.942

Question: For TCGGATGATGTACATCTCTTGG, which sensor-assay potency score (higher = more potent) is on record?
Answer: -1.02

Question: Which sensor-assay potency score (higher = more potent) does the source give for TTCACCTGGTGAGTAGGTCTGG here?
Answer: -0.244

Question: With TATAGCAGGTCACTCGTGTAGT as the sequence, how does the sensor-assay potency score (higher = more potent) read?
Answer: -0.135

Question: Which sensor-assay potency score (higher = more potent) does the source give for TAACCGTGCTGCAAGTCGGGGA here?
Answer: -0.253

Question: Which sensor-assay potency score (higher = more potent) does the source give for TCGTTGGTCATCTTCTTGTTGA here?
Answer: -0.985

Question: With TTCAATGCGGTAAGCAATCTTA as the sequence, how does the sensor-assay potency score (higher = more potent) read?
Answer: -0.691

Question: Which sensor-assay potency score (higher = more potent) does the source give for ATGATGTACATCTCTTGGCCAA here?
Answer: -1.02

Question: For TAAGCAATCTTAAGTGCGCTGG, which sensor-assay potency score (higher = more potent) is on record?
Answer: 0.0217

Question: How did the sensor-assay potency score (higher = more potent) turn out when TACCTCGTTGGTCATCTTCTTG was run?
Answer: -0.968

Question: TAGATGACAGAGCTCATGCTAC was tested. Which sensor-assay potency score (higher = more potent) did it give?
Answer: -0.751

Question: With TGCTTGTGGATACTCGCTCAGC as the sequence, how does the sensor-assay potency score (higher = more potent) read?
Answer: -1.17

Question: Which sensor-assay potency score (higher = more potent) does the source give for TTCTGAAAGATCTGCACCCGGC here?
Answer: -0.677

Question: TAGGTCTGAATAACCTAGGCTC was tested. Which sensor-assay potency score (higher = more potent) did it give?
Answer: -0.534
